# Records with an inconclusive call do not appear. Where a call stands in place of a potency, no number is given. Unmarked numbers belong to inactive results. Active and inactive are the calls of the source. Calls follow the shape of the dose curve; as a rule, active = well fitted inhibition curve with a large enough effect; inconclusive = small, poorly fitted or top-dose-only effect; inactive = flat fitted curve, though single readings scatter.
# How the values were obtained:
# [1] = system: HEK293; test: Cytotoxic Profiling of Annotated Libraries Using Quantitative High-Throughput Screening (AID 1296008); conditions: Five cell lines viability, CellTiter-Glo ATP luminescence, 48-72 h; max response: hits give low values; also: potency is read from the fitted curve at half-maximal effect
# Method in brief: (§1)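 Compounds were pin-transferred onto cells and incubated 48 or 72 hr at 37 degree Celsius, 95% humidity. CellTiter-Glo was added, plates sat 10 min at room temperature, then ATP-coupled luminescence was imaged as the viability read-out.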
# [2] = system: HaCat; test: as above; conditions: Five cell lines viability, CellTiter-Glo ATP luminescence, 48-72 h; max response: hits give low values
# Method in brief: as §1
# [3] = system: KB-3-1; test: as above; conditions: Five cell lines viability, CellTiter-Glo ATP luminescence, 48-72 h; max response: hits give low values
# Method in brief: as §1
# [4] = system: NIH3T3; test: as above; conditions: Five cell lines viability, CellTiter-Glo ATP luminescence, 48-72 h; max response: hits give low values
# Method in brief: as §1
# [5] = system: HEK293T; test: qHTS assay to identify novel small-molecules to repurpose for Merkel cell carcinoma treatment (AID 1296009); conditions: MCC and control cell lines, CellTiter-Glo viability, 72 h; at 44.8 µM (top of the series) unless noted
# Method in brief: (§2)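 Cells exposed to NPC (8-point) and MIPE (11-point) compound dilutions for 72 hr at 37 degree celsius; viability read by CellTiter-Glo luminescence, normalized to no-cell and DMSO in-plate controls.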
# [6] = system: MCC-13; test: as above; conditions: MCC and control cell lines, CellTiter-Glo viability, 72 h; series mostly up to 46 µM
# Method in brief: as §2
# [7] = system: MCC-26; test: as above; conditions: MCC and control cell lines, CellTiter-Glo viability, 72 h; series mostly up to 46 µM
# Method in brief: as §2
# [8] = system: MKL-1; test: as above; conditions: MCC and control cell lines, CellTiter-Glo viability, 72 h; series mostly up to 46 µM
# Method in brief: as §2
# [9] = system: MKL-2; test: as above; conditions: MCC and control cell lines, CellTiter-Glo viability, 72 h; series mostly up to 46 µM
# Method in brief: as §2
# [10] = system: HACAT; test: as above; conditions: MCC and control cell lines, CellTiter-Glo viability, 72 h; at 44.8 µM (top of the series) unless noted
# Method in brief: as §2
# Also: nearly all actives have a fitted effect of over 60% in size.
smiles,measurement,setting,value
Brc1ccc([C@H]2CN3CCSC3=N2)cc1,max response,[1],3.24%
same,max response,[2],-7.1%
same,max response,[3],5.27%
same,outcome,[4],inactive
NC(=O)C1(N2CCCCC2)CCN(CCCN2c3ccccc3CCc3ccc(Cl)cc32)CC1,Potency,[1],10.6 µM (active)
C1=CC2C3C=CC(C3)C2C1 (configuration not stated),outcome,[1],inactive
same,max response,[2],-9.73%
same,max response,[3],-6.71%
same,max response,[4],0.366%
same,outcome,[5],inactive [at 92 µM]
same,Potency,[6],inactive
same,Potency,[7],inactive
same,Potency,[8],inactive
same,Potency,[9],inactive
C=CC[N+]1([C@H]2C[C@H]3[C@@H]4CC[C@H]5C[C@H](OC(C)=O)[C@@H](N6CCCCC6)C[C@]5(C)[C@H]4CC[C@]3(C)[C@H]2OC(=O)CC)CCCCC1,max response,[1],0.459%
same,max response,[2],4.73%
same,outcome,[3],inactive
same,max response,[4],-0.979%
same,Potency,[6],inactive
same,Potency,[7],inactive
same,Potency,[8],inactive
O=C(CCCCC(=O)Nc1c(I)cc(I)c(C(=O)O)c1I)Nc1c(I)cc(I)c(C(=O)O)c1I,outcome,[1],inactive
same,max response,[2],4.99%
same,max response,[3],-11.9%
same,max response,[4],4.23%
same,outcome,[5],inactive
same,Potency,[6],inactive
same,Potency,[7],inactive
same,Potency,[8],inactive
same,Potency,[9],inactive
CC(CCc1ccc2c(c1)OCO2)NN (configuration not stated),outcome,[1],inactive
same,max response,[2],2.43%
same,max response,[3],-13.1%
same,outcome,[4],inactive
same,outcome,[5],inactive
same,Potency,[6],inactive
same,Potency,[7],inactive
same,Potency,[8],inactive
same,Potency,[9],inactive
OCc1cccnc1,max response,[1],-2.02%
same,max response,[2],3.51%
same,max response,[3],3.27%
same,outcome,[4],inactive
same,Potency,[6],inactive
same,Potency,[7],inactive
same,Potency,[8],inactive
same,Potency,[9],inactive
OC(CCCN1CCCCC1)(c1ccccc1)c1ccccc1,max response,[1],-39.9%
same,max response,[2],-16%
same,max response,[3],-5.63%
same,max response,[4],-14.5%
same,Potency,[6],inactive
same,Potency,[7],inactive
same,Potency,[8],inactive
same,Potency,[9],inactive
CO[C@]1(NC(=O)CSC(F)F)C(=O)N2C(C(=O)O)=C(CSc3nnnn3CCO)CO[C@H]21,max response,[1],-23.2%
same,max response,[2],4.33%
same,outcome,[3],inactive
same,max response,[4],1.66%
same,Potency,[6],inactive
same,Potency,[7],inactive
same,Potency,[8],inactive
same,Potency,[9],inactive
CC(=O)OCC(=O)[C@@]1(O)CCC2C3CCC4=CC(=O)CC[C@]4(C)C3[C@@H](O)C[C@@]21C (some centres not stated),max response,[1],2.9%
same,max response,[2],3.13%
same,max response,[3],0.5%
same,max response,[4],0.645%
same,Potency,[6],inactive
same,Potency,[8],inactive
same,Potency,[9],inactive
Nc1c(NC/C=C\COc2cc(CN3CCCCC3)ccn2)c(=O)c1=O,max response,[1],-20.2%
same,max response,[2],-11%
same,Potency,[3],23.1 µM (active)
same,max response,[4],0.202%
same,Potency,[6],inactive
same,Potency,[7],inactive
same,Potency,[8],inactive
same,Potency,[9],inactive
Cc1ccccc1N1CCN(CCc2nnc3n2CCCC3)CC1,outcome,[1],inactive
same,max response,[2],-11.8%
same,max response,[3],-5.62%
same,max response,[4],4.77%
same,outcome,[5],inactive
same,Potency,[6],inactive
same,Potency,[8],inactive
same,Potency,[9],inactive
O=C(NN1CCCC1)NS(=O)(=O)c1ccc(Cl)cc1,max response,[1],2.09%
same,max response,[2],-45.6%
same,max response,[3],5.98%
same,max response,[4],4.71%
same,Potency,[6],inactive
same,Potency,[7],inactive
same,Potency,[8],inactive
same,Potency,[9],inactive
CC(C)(C)C(O)/C=C/c1ccc2c(c1)OCO2 (configuration not stated),max response,[1],0.172%
same,max response,[2],-0.175%
same,max response,[3],-0.272%
same,max response,[4],-4.85%
same,Potency,[6],inactive
same,Potency,[7],inactive
same,Potency,[8],inactive
same,Potency,[9],inactive
O=C(O)c1ccccc1S,max response,[1],0.0683%
same,max response,[2],1.95%
same,max response,[3],-5.69%
same,max response,[4],1.26%
same,Potency,[6],inactive
same,Potency,[7],inactive
same,Potency,[8],inactive
same,Potency,[9],inactive
Nc1c[n+](N2CCOCC2)no1,outcome,[1],inactive
same,max response,[2],-23.5%
same,max response,[3],-10.9%
same,outcome,[4],inactive
same,outcome,[5],inactive
same,Potency,[6],inactive
same,Potency,[7],inactive
same,Potency,[8],inactive
same,Potency,[9],inactive
O=P(O)(O)OCC(O)CO (configuration not stated),max response,[1],-2.36%
same,max response,[2],0.361%
same,max response,[3],-6.39%
same,outcome,[4],inactive
same,Potency,[6],inactive
same,Potency,[7],inactive
same,Potency,[8],inactive
same,Potency,[9],inactive
OCCc1ccccc1,max response,[1],-1.38%
same,max response,[2],-14.1%
same,max response,[3],-8.71%
same,max response,[4],-0.715%
same,Potency,[6],inactive
same,Potency,[7],inactive
same,Potency,[8],inactive
same,Potency,[9],inactive
C[C@@H](C1=C(CCN(C)C)Cc2ccccc21)c1ccccn1,max response,[1],-25.1%
same,outcome,[2],inactive
same,max response,[3],-6.09%
same,max response,[4],1.99%
same,outcome,[10],inactive
same,Potency,[6],inactive
same,Potency,[8],inactive
same,Potency,[9],inactive
OC[C@]1(O)OC[C@@H](O)[C@H](O)[C@@H]1O,outcome,[1],inactive
same,max response,[2],-0.702%
same,max response,[3],-6.46%
same,outcome,[4],inactive
same,outcome,[5],inactive
same,Potency,[6],inactive
same,Potency,[7],inactive
same,Potency,[8],inactive
same,Potency,[9],inactive

# Source: PubChem BioAssay (NCATS)
